Laboratory results from PMC4552634, “A New Set of Chemical Starting Points with Plasmodium falciparum Transmission-Blocking Potential for Antimalarial Drug Discovery” (PLoS ONE, 2015).
Like-named read-outs stand apart in the source and are kept apart here. Among all 13,000 compounds or so, about 3,200 (25%) showed an effect of 50% or more. The list shows a part of the results.

Tested on: P. falciparum stage V gametocytes
Parameters: BacTiter-Glo ATP luminescence viability of purified stage V gametocytes in 384-well plates, per cent inhibition versus DMSO
Conditions: 48 h, 5 µM, inhibitor

Row | SMILES | % Inhibition [%] | % Inhibition (% Inhibition) [%]
1 | Cc1nc(-c2cccc(Nc3nccc(NCC(O)c4cccc(F)c4)n3)c2)cs1 (stereo not shown) [TCMDC-136571] | -23.01 | 
2 | CCc1c(CCNCC/C=C/CCNCCc2ccc(OC)c(OC)c2CC)ccc(OC)c1OC [TCMDC-132062] | 100.4 | 
3 | CC1(C)N=C(N)NC(Nc2ccc(Cl)cc2)=N1 [TCMDC-124268] | 26.51 | 
4 | Cc1cc(C(=O)Nc2ccc(OCc3ccccc3)cc2)on1 [TCMDC-124596] | 15.42 | 
5 | O=C(/C=C/c1ccc(Cl)c(Cl)c1)NCCCCCN1CCCC(C(=O)Nc2cccc(Cl)c2)C1 (stereo not shown) [TCMDC-136122] | -10.14 | 
6 | CO/C(=C\C=C\c1cc2cc(Cl)c(Cl)cc2[nH]1)C(=O)NCCCN1CCC(c2ccccc2)CC1 [TCMDC-139272] | 8.329 | 
7 | CN(c1cc(NC(=O)c2cccs2)ccn1)C1CCN(Cc2ccccc2)CC1 [TCMDC-135006] | 1.42 | 
8 | O=C(Nc1ccc2c(c1)CCN2C1CCN(Cc2ccc(F)cc2Cl)C1)c1ccco1 (stereo not drawn) [TCMDC-135068] | -23.63 | 
9 | COc1ccc(-c2onc(C(F)(F)F)c2-c2ccc(Br)cc2)c(O)c1 [TCMDC-125235] | 3.062 | 
10 | Cc1cc(Nc2ccc3c(c2)CCC3)n2ncnc2n1 [TCMDC-123574] | 8.317 | 
11 | CCCOc1ccc(C(F)(F)F)cc1NC(=O)c1nc2nc(C)cc(C)n2n1 [TCMDC-125466] | -88.48 | 
12 | COc1ccccc1-c1nc2c(ccc3nc(N)nc(N)c32)[nH]1 [TCMDC-137976] | 123.3 | 
13 | O=C(C=Cc1ccc(Cl)c(Cl)c1)NCCCCCN1CCC(CCNC(=O)/C=C/c2ccccc2)CC1 [TCMDC-139566] | 81.69 | 
14 | Cc1ccc(C(=O)Nc2ccc(C)c(OC3CCN(Cc4ccco4)C3)c2)cc1 (stereo not shown) [TCMDC-133986] | 48.65 | 
15 | COc1ccc(C(F)(F)F)cc1N1CCN(CCCCNC(=O)c2ccc(NC(=O)c3ccc(Cl)cc3)cc2)CC1 [TCMDC-138258] | -21.85 | 
16 | Cc1nc(-c2ccncc2)sc1C(=O)Nc1ccc(Cl)cc1C(=O)Nc1ccc(Cl)cc1 [TCMDC-136515] | 3.625 | 
17 | COc1ccc2nccc(NCC3(O)CCN(CC(O)c4ccc5c(c4)NC(=O)CS5)CC3)c2n1 (stereo not shown) [TCMDC-141462] | 18.04 | 
18 | [O-][s+]1c(Cl)c(-c2ccc(Cl)cc2)c2ccc(Cl)cc21 (stereo not shown) [TCMDC-124011] | 120.8 | 
19 | Cc1ccc(Nc2nccc(NCC(O)c3cccc(C)c3)n2)cc1 (stereo not shown) [TCMDC-136569] | -32.98 | 
20 | Cc1cc(N/N=C/c2ccccc2[N+](=O)[O-])c2cccc(C)c2n1 [TCMDC-142073] | -15.7 | 
21 | CN(C)CCCOc1c(C(C)(C)C)cc(-c2cc(C(C)(C)C)c(OCCCN(C)C)c(C(C)(C)C)c2)cc1C(C)(C)C [TCMDC-131822] | 59.94 | 
22 | Cc1cc(CNC(=O)[C@H](CC2CCCCC2)Nc2ccc(C#N)c3ccccc23)c(C(F)(F)F)o1 [TCMDC-136628] | -91.12 | 
23 | NC(N)=NC(=O)Nc1ccc(Cl)c(C(F)(F)F)c1 [TCMDC-137469] | -12.43 | 
24 | CC(C)(C)c1ccc(NC(=O)c2ccc(CN3CCCN(Cc4cccc(C#N)c4)CC3)cc2)cc1 [TCMDC-136430] | 8.252 | 
25 | NCCCN(Cc1ccc(Cl)c(Cl)c1)C(=O)Nc1ccc(Cl)c(Cl)c1 [TCMDC-139415] | 96.81 | 

Row | SMILES | % Inhibition [%] | % Inhibition (% Inhibition) [%]
26 | Cc1cccc2nc(-c3cccc(-c4cccc(CNCCc5ccncc5)c4)c3)[nH]c12.O=C(O)C(F)(F)F [TCMDC-132844] | 3.347 | 
27 | O=C(Nc1ccnc2ccccc12)NC1CCN(Cc2ccccc2)CC1 [TCMDC-139643] | -13.5 | 
28 | Cc1cc(N[C@@H](Cc2ccccc2)C(=O)NC2CCCC2)nc(NCC2CCCCC2)n1 [TCMDC-134927] | -16.19 | 
29 | NC(N)=Nc1nc(-c2cccc(NC(=O)NCc3cccc4ccccc34)c2)cs1 [TCMDC-139552] | 11.54 | 
30 | O=C(/C=C/c1c(Cl)cccc1Cl)NC1CCC(CN2CCC(Cc3cc4ccccc4[nH]3)CC2)CC1 (stereo not shown) [TCMDC-140233] | 51.23 | 
31 | CCOc1ccccc1N1CCN(CCCNC(=O)/C(=C/C=C/c2cc3cc(Cl)c(Cl)cc3[nH]2)OC)CC1 [TCMDC-139176] | 6.847 | 
32 | CCCNC(=O)Nc1cc2cc(-c3cccc(CN4CCCCC4)c3)ccc2n2c(C)nnc12 [TCMDC-136740] | 104.3 | 
33 | CCOC(=O)c1ccc(-c2cnoc2-c2cc(CC)c(OC)cc2O)o1 [TCMDC-124201] | -15.35 | 
34 | C=C[C@H]1CN2CC[C@H]1C[C@H]2[C@H](O)c1ccnc2ccc(OC)cc12 [TCMDC-125479] |  | -1.021
35 | CC(C)(C)c1ccc(CNCCOc2ccc(Nc3nnc(-c4ccc(-c5ncc[nH]5)cc4)o3)c3ccccc23)cc1 [TCMDC-138667] | -26.34 | 
36 | CN(C)Cc1c(O)ccc2[nH]c(-c3ccc(OC(F)(F)F)cc3)nc12 [TCMDC-136529] | -83.05 | 
37 | Cc1cc(-c2ccc(CN3Cc4ccccc4C3)cc2)ccc1S(=O)(=O)NCCN1CCCC1 [TCMDC-132293] | 17.83 | 
38 | Cc1[nH]c(C)c(-c2ccc(S(=O)(=O)c3ccc(Cl)cc3)cc2)c(=O)c1Cl [TCMDC-137412] | 67.97 | 
39 | CC(C)(C)c1ccc(C(=O)Nc2ccc(NC(=O)c3ccc([N+](=O)[O-])o3)cc2)cc1 [TCMDC-123733] | -4.108 | 
40 | Cc1ccccc1C1CCN(C2CCC(NC(=O)c3ccc4c(c3)-c3nocc3C(C)O4)CC2)CC1 (stereo not drawn) [TCMDC-134101] | -36.23 | 
41 | CCOc1c(Cl)cc(Cl)cc1CNCCCNc1nc2ccccc2[nH]1 [TCMDC-140104] | 21.3 | 
42 | CN1CCCN(Cc2ccc(-c3ccc(NC(=O)c4ccc(Cl)cc4)cc3)cc2)CC1 [TCMDC-132585] | -0.9433 | 
43 | Cc1cc(C)n2nc(C(=O)Nc3cc(C(F)(F)F)ccc3N3CCOCC3)nc2n1 [TCMDC-123614] | 4.468 | 
44 | CCCCn1c(C)c(C(=O)OCC)c2cc(OC(C)=O)c(Br)cc21 [TCMDC-125582] | -26.36 | 
45 | CS(=O)(=O)Cc1ccc(Nc2ncc(Cl)c(Nc3cccnc3C(N)=O)n2)cc1 [TCMDC-134165] | -4.656 | 
46 | CN(C)c1ccc(-c2csc(C(=O)NCC3CCN(CCC(C)(C)C)C3)c2)cc1 (stereo not shown) [TCMDC-134427] | 60.6 | 
47 | O=C(Nc1ccc(OC2CCN(CC3CC3)CC2)c(Cl)c1)c1ccc2ncccc2c1 [TCMDC-134273] | 41.88 | 
48 | Cc1cccc2[nH]c(-c3ccc(-c4ccc(NC(=O)Nc5ccc(Cl)c(Cl)c5)cc4)cc3)nc12 [TCMDC-133281] | -29.93 | 
49 | COc1ccccc1-c1ccc2nnc(SCC(=O)Nc3ccc4c(c3)OCCO4)n2n1 [TCMDC-124319] | 10.92 | 
50 | O=C(NC1CCN(CC2(c3ccc(Cl)cc3)CCC2)CC1)c1ccn[nH]1 [TCMDC-124830] | 58.08 | 

Row | SMILES | % Inhibition [%] | % Inhibition (% Inhibition) [%]
51 | COC(=O)c1ccc(C2OC3(C(=O)c4ccccc4C3=O)C(OC)=C2Cl)cc1C(C)=O (stereo not drawn) [TCMDC-125782] | -9.104 | 
52 | O=C(Nc1ccc(Cl)c(Cl)c1)N1CCc2cc3nccc(N4CCN5CCC[C@H]5C4)c3cc21 [TCMDC-140055] | 49.62 | 
53 | CN(c1ccc(NC(=O)c2cccc(F)c2)cc1)C1CCCN(Cc2cccc(O)c2)C1 (stereo not shown) [TCMDC-134957] | -38.33 | 
54 | CC(C)S(=O)(=O)N1CCN(Cc2ccc3c(c2)nc(NC(=O)c2ccsc2)n3C[C@H](O)c2ccccc2)CC1 [TCMDC-138569] | -9.312 | 
55 | Cc1cc(F)ccc1-c1nc(NCCCN2CCCC2=O)nc2c1ccc(=O)n2-c1c(F)cccc1F [TCMDC-141433] | -74.9 | 
56 | O=C(Nc1ccc(Cl)cc1)Nc1ccc(Cn2ncc(N3CCCNCC3)c(Cl)c2=O)cc1 [TCMDC-133331] | -14.26 | 
57 | COCc1ccccc1C(=O)NCCOc1cc(C)cc(C)c1 [TCMDC-134843] | -15.71 | 
58 | CC[C@H]1CN2CC[C@@H]1C[C@H]2[C@H](O)c1cc(-c2ccccc2)nc2ccc(O)cc12 [TCMDC-141380] | 89.63 | 
59 | Cc1cccc2nc(-c3ccc(-c4ccc(CNCCNC(=O)c5ccnn5C)cc4)s3)[nH]c12.O=C(O)C(F)(F)F [TCMDC-133009] | 4.683 | 
60 | CC(CN(C)C)C(=O)Nc1ccc(-c2cccc(-c3nc4ccccc4[nH]3)c2)cc1 (stereo not shown) [TCMDC-137099] | -5.672 | 
61 | COc1ccc2c(NCCc3ccccc3)cc(-c3ccccc3)nc2c1 [TCMDC-138992] | 28.49 | 
62 | Cc1ccc(C(CC(=O)Nc2nccs2)c2ccc(OC(C)C)cc2)cc1 (stereo not shown) [TCMDC-124467] | 72.01 | 
63 | Fc1ccc(Nc2ccnc3cc(-c4ccc(CN5CCOCC5)o4)ccc23)c(Cl)c1 [TCMDC-138450] | -9.806 | 
64 | CC(C)C[C@H](NC(=O)c1cccc(F)c1)C(=O)N[C@H](/C=N/NC(=O)c1ccccc1)CCc1ccccc1 [TCMDC-135679] | 8.745 | 
65 | OC(CN1CCN(C2CCCCC2)CC1)Cn1c2ccccc2c2cc(Br)ccc21 (stereo not shown) [TCMDC-124167] | -21.87 | 
66 | CCOC(=O)CN(c1ccc(Br)cc1OCCOc1cc(Br)ccc1N(CC(=O)OCC)C(C)C(=O)OCC)C(C)C(=O)OCC (stereo not shown) [TCMDC-132003] | 102 | 
67 | CCc1nc(N)nc(N)c1-c1ccc(C(C)C)cc1 [TCMDC-137368] | 11.22 | 
68 | Cc1cc(NC2CCN(CC3CCCCC3)C2)nc(Nc2ccc(Br)cc2)n1 (stereo not drawn) [TCMDC-137022] | 32.36 | 
69 | CCC(N)(C#Cc1ccc(-c2c(C)[nH]c(C)c(Br)c2=O)cc1)CC [TCMDC-134693] | 83.96 | 
70 | c1cc(CNC2Cc3ccccc3C2)cc(-c2cnc(N3CCNCC3)nc2)c1 [TCMDC-133140] | 110.7 | 
71 | Cc1noc(C)c1-c1ccc2c(Nc3nccc4ccccc34)c(C(N)=O)cnc2c1 [TCMDC-136456] | 97 | 
72 | COc1cc(CN2CCC(NC(=O)[C@H](Cc3ccccc3)NC(=O)Nc3ccc(Oc4ccccc4)cc3)C2)ccc1O (stereo partly drawn) [TCMDC-140500] | -15.62 | 
73 | O=[N+]([O-])c1ccc(-n2nc(Cc3ccccc3)n(Cc3cccc(F)c3)c2=S)c(C(F)(F)F)c1 [TCMDC-135486] | 73.39 | 
